Data: PubChem BioAssay (Tox21)
Records with an inconclusive call do not appear. Active and inactive are the calls of the source. Calls follow the shape of the full dose curve.

Tests used:
[1] = molecular target: Acetylcholinesterase (Homo sapiens) (UniProt P22303); assay: Acetylcholinesterase (AChE) small molecule antagonists: colormetric cell-based qHTS assay (AID 1347395); also: nearly all actives have a fitted effect of over 30% in size
Method in brief: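 Neuroblastoma line SH-SY5Y supplied the enzyme; cells were preincubated with compound for 30 min at 37 C and 5% CO2. Acetylthiocholine with DTNB was then added for 90 min at 37 C, and thiocholine was measured by colour.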

[2] = molecular target: Acetylcholinesterase (Homo sapiens) (UniProt P22303); assay: Acetylcholinesterase (AChE) small molecule antagonists: enzyme-based qHTS assay (AID 1347397); conditions: Potency: AChE enzyme activity inhibition; outcome: AChE enzyme activity inhibition; also: nearly all actives have a fitted effect of over 55% in size
Method in brief: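 Colorimetric DTNB read-out of thiocholine released from acetylthiocholine by recombinant human AChE (50 mU/mL as dispensed). Compounds were preincubated 30 min at RT before substrate/DTNB addition, with a 10 min RT reaction.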

[3] = molecular target: Acetylcholinesterase (Homo sapiens) (UniProt P22303); assay: Acetylcholinesterase (AChE) small molecule antagonists: fluorescence cell-based qHTS assay (AID 1347398); conditions: Potency: AChE activity; outcome: AChE activity; also: nearly all actives have a fitted effect of over 50% in size
Method in brief: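 SH-SY5Y, 2,000 cells/well, attached overnight; cmpd 30 min 37 C; acetylthiocholine/Thiolite Green cocktail 40 min RT; fluorescence Ex/Em 490/520 nm.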

[4] = molecular target: Acetylcholinesterase (Homo sapiens) (UniProt P22303); assay: Acetylcholinesterase (AChE) small molecule antagonists: enzyme-based qHTS assay with human liver microsomes (AID 1347399); conditions: Potency: qHTS inhibition; outcome: qHTS inhibition; also: nearly all actives have a fitted effect of over 60% in size
Method in brief: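 Recombinant human AChE (50 mU/mL in the enzyme mix) and human liver microsomes (0.25 mg/mL final) were preincubated with compound and NADPH (0.25 mg/mL final) for 30 min at 37 C. Acetylthiocholine/DTNB was then added; thiocholine was read colorimetrically after 10 min at room temperature.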
% is scaled to controls: 0 for no effect and ±100 for the full control effect.

Acetylcholinesterase (Homo sapiens), sequence (P22303 whole entry, looked up): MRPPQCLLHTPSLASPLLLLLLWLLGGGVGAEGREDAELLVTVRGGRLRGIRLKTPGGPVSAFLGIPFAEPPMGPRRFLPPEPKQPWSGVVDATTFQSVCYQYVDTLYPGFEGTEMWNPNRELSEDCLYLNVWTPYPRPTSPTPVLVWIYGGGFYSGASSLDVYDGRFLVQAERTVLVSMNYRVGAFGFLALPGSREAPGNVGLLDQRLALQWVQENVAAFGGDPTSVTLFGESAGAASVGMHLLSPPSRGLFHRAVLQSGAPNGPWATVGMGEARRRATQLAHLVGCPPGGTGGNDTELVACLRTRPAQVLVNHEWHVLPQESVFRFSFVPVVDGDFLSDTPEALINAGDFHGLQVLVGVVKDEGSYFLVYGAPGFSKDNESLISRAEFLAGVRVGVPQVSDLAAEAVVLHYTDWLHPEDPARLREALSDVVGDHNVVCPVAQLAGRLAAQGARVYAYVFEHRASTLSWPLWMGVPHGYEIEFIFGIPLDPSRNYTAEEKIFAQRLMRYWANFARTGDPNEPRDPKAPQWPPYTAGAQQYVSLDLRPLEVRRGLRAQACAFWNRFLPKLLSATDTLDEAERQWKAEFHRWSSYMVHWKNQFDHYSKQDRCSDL

CCCCCCCCCCCCCCCCN
inactive: Potency [1] | Potency [2] | Potency [3] | Potency [4]

CCn1c2ccccc2c2ccccc21
inactive: Potency [1] | Potency [2] | Potency [3] | Potency [4]

C=CCOCC(O)CCl (stereo not given)
inactive: Potency [1] | Potency [2] | Potency [3] | Potency [4]

CC(C)c1ccc(S(=O)(=O)O)cc1
inactive: Potency [1] | Potency [2] | Potency [3] | Potency [4]

CO[C@@H]1[C@@H](OC)[C@H](C)[C@@](O)(CC(=O)O)O[C@H]1[C@H](C)[C@H]1O[C@@]2(CC[C@@](C)([C@H]3CC[C@@](C)([C@@H]4O[C@@H]([C@H]5O[C@](C)(O)[C@H](C)C[C@@H]5C)C[C@@H]4OC4C[C@H](OC)[C@@H](OC)[C@H](C)O4)O3)O2)C[C@H](O)[C@H]1C (stereo not given in full)
inactive: Potency [1] | Potency [2] | Potency [3] | Potency [4]

O=C(Cl)c1c(Cl)c(Cl)c(C(=O)Cl)c(Cl)c1Cl
inactive: Potency [1] | Potency [2] | Potency [3] | Potency [4]

CC(C)C(=O)c1ccccc1
inactive: Potency [1] | Potency [2] | Potency [3] | Potency [4]

CC(=O)Nc1c(I)c(NC(C)=O)c(I)c(C(=O)O)c1I
inactive: Potency [1] | Potency [2] | Potency [3] | Potency [4]

CCN1CCCC1=O
inactive: Potency [1] | Potency [2] | Potency [3] | Potency [4]

CCCCCCCCCCCCC(=O)O
inactive: Potency [1] | Potency [2] | Potency [3] | Potency [4]

C=C(c1ccc(C(=O)O)cc1)c1cc2c(cc1C)C(C)(C)CCC2(C)C
inactive: Potency [1] | Potency [2] | Potency [3] | Potency [4]

CC(C)c1nc(CN(C)C(=O)N[C@H](C(=O)N[C@@H](Cc2ccccc2)C[C@H](O)[C@H](Cc2ccccc2)NC(=O)OCc2cncs2)C(C)C)cs1
inactive: Potency [1] | Potency [2] | Potency [3] | Potency [4]

CCCCCCCCCCCCCCBr
inactive: Potency [1] | Potency [2] | Potency [3] | Potency [4]

CC/C(=C\C(=N/O)C(N)=O)C(C)[N+](=O)[O-] (stereo not given)
inactive: Potency [1] | Potency [2] | Potency [3] | Potency [4]

Nc1ccc(S(=O)(=O)Nc2cnc3ccccc3n2)cc1
inactive: Potency [1] | Potency [2] | Potency [3] | Potency [4]

CC1=NC(C)OC1C (stereo not given)
inactive: Potency [1] | Potency [2] | Potency [3] | Potency [4]

CC[C@H](C)C(=O)O[C@H]1C[C@H](O)C=C2C=C[C@H](C)[C@H](CC[C@@H](O)C[C@@H](O)CC(=O)O)[C@H]21
inactive: Potency [1] | Potency [2] | Potency [3] | Potency [4]

C/C=C/C=N/NC(=O)c1ccncc1
inactive: Potency [1] | Potency [2] | Potency [3] | Potency [4]

CCOC(=O)c1cccc(N)c1
inactive: outcome [1] | outcome [2] | outcome [3] | outcome [4]

CCNC(=O)N1CCN(CCCC(c2ccc(F)cc2)c2ccc(F)cc2)CC1
inactive: Potency [1] | Potency [2] | Potency [3] | Potency [4]

Cc1ccnc(NS(=O)(=O)c2ccc(N)cc2)n1
inactive: Potency [1] | Potency [2] | Potency [3] | Potency [4]

Nc1ccc(N)c2c1C(=O)c1ccccc1C2=O
inactive: Potency [1] | Potency [2] | Potency [3] | Potency [4]

NC(=O)NC1NC(=O)NC1=O (stereo not given)
inactive: Potency [1] | Potency [2] | Potency [3] | Potency [4]

CCCCC/C=C\C/C=C\CCCCCCCC(=O)OC
inactive: Potency [1] | Potency [2] | Potency [3] | Potency [4]

Clc1sc(Cl)c(Cl)c1Cl
inactive: Potency [1] | Potency [2] | Potency [3] | Potency [4]

CC(CN(C)C)C(C)(O)Cc1ccc(Cl)cc1 (stereo not given)
inactive: Potency [1] | Potency [2] | Potency [3] | Potency [4]

Cc1ccc2nc(-c3ccc(N)cc3)sc2c1S(=O)(=O)O
inactive: Potency [1] | Potency [2] | Potency [3] | Potency [4]

COc1ccc(/C=N/NC(=O)c2ccncc2)cc1OC
inactive: Potency [1] | Potency [2] | Potency [3] | Potency [4]

COc1cccc(N(C)C(=S)Oc2ccc3c(c2)CCCC3)n1
inactive: Potency [1] | Potency [2] | Potency [3] | Potency [4]

CCN(CC)CC(=O)Oc1ccc(NC(C)=O)cc1
inactive: Potency [1] | Potency [2] | Potency [3] | Potency [4]

CC(=O)c1ccccc1
inactive: Potency [1] | Potency [2] | Potency [3] | Potency [4]

CCOC(=O)Oc1ccc(CCNC(=O)[C@H](CCSC)NC(C)=O)cc1OC(=O)OCC
inactive: Potency [1] | Potency [2] | Potency [3] | Potency [4]

Cc1cc(=O)[nH]c(=S)[nH]1
inactive: Potency [1] | Potency [2] | Potency [3] | Potency [4]

COc1ccc(-n2nc(CCC(=O)N(C)O)cc2-c2ccc(Cl)cc2)cc1
inactive: Potency [1] | Potency [2] | Potency [3] | Potency [4]

C[C@H](NC(CCc1ccccc1)C(=O)O)C(=O)N1CCC[C@H]1C(=O)O (stereo not given in full)
inactive: Potency [1] | Potency [2] | Potency [3] | Potency [4]

CC1(C)Cc2cccc(N)c2O1
inactive: Potency [1] | Potency [2] | Potency [3] | Potency [4]

OC[C@]1(O)OC[C@@H](O)[C@H](O)[C@@H]1O
inactive: Potency [1] | Potency [2] | Potency [3] | Potency [4]

NC(N)=S
inactive: Potency [1] | Potency [2] | Potency [3] | Potency [4]

NCCOCCO
inactive: Potency [1] | Potency [2] | Potency [3] | Potency [4]

C=CC/C=C/C
inactive: Potency [1] | Potency [2] | Potency [3] | Potency [4]

OC(CCCN1CCCCC1)(c1ccccc1)c1ccccc1
inactive: Potency [1] | Potency [2] | Potency [3] | Potency [4]

Cc1cc2nc(N)sc2cc1C
inactive: Potency [1] | Potency [2] | Potency [3] | Potency [4]

COc1cc(C)ccc1O
inactive: Potency [1] | Potency [2] | Potency [3] | Potency [4]

Oc1cc(O)c(Cl)cc1Cl
inactive: Potency [1] | Potency [2] | Potency [3] | Potency [4]

CCN(CCCc1ccccc1)CCCc1ccccc1
inactive: Potency [1] | Potency [2] | Potency [3] | Potency [4]

NNC(=O)c1ccncc1
inactive: Potency [1] | Potency [2] | Potency [3] | Potency [4]

CC(C)(Oc1ccc(C2CC2(Cl)Cl)cc1)C(=O)O (stereo not given)
inactive: Potency [1] | Potency [2] | Potency [3] | Potency [4]

Cc1noc(NS(=O)(=O)c2ccc(N)cc2)c1C
inactive: Potency [1] | Potency [2] | Potency [3] | Potency [4]

O=C(CCCN1CCC(O)(c2ccc(Br)cc2)CC1)c1ccc(F)cc1
inactive: Potency [1] | Potency [2] | Potency [3] | Potency [4]

O=C(O)c1cc(C(=O)O)cc([N+](=O)[O-])c1
inactive: Potency [1] | Potency [2] | Potency [3] | Potency [4]

CC(C)[C@H](N)C(=O)OCCOCn1cnc2c(=O)[nH]c(N)nc21
inactive: Potency [1] | Potency [2] | Potency [3] | Potency [4]

OCC1(CO)COCOC1
inactive: Potency [1] | Potency [2] | Potency [3] | Potency [4]

CCSC(=O)N(CC)CC
inactive: Potency [1] | Potency [2] | Potency [3] | Potency [4]

CN1CN(C)CN(C)C1
inactive: Potency [1] | Potency [2] | Potency [3] | Potency [4]

CCCCC/C=C/CC(=O)OC
inactive: Potency [1] | Potency [2] | Potency [3] | Potency [4]

CCCc1c2oc(C(=O)O)cc(=O)c2cc2c(=O)cc(C(=O)O)n(CC)c12
inactive: Potency [1] | Potency [2] | Potency [3] | Potency [4]

CO[C@@H]1[C@H](OC(=O)/C=C/C=C/C=C/C=C/C(=O)O)CC[C@]2(CO2)[C@H]1[C@@]1(C)O[C@@H]1CC=C(C)C
inactive: Potency [1] | Potency [2] | Potency [3] | Potency [4]

C1CCCNCC1
inactive: Potency [1] | Potency [2] | Potency [3] | Potency [4]

C[C@@H](C1=C(CCN(C)C)Cc2ccccc21)c1ccccn1
inactive: Potency [1] | Potency [2] | Potency [3] | Potency [4]

CCCCCCCCCCCCCCCCCCOCCO
inactive: activity, negative = inhibition [1] 0.0969% [at 23.6 µM] | activity change, negative = inhibition [2] 1.34% [at 23.6 µM] | activity change, negative = inhibition [3] -1.79% [at 23.8 µM] | activity change, negative = inhibition [4] 0.112% [at 23.6 µM]
